# Test results as given in ChEMBL document CHEMBL1961873, “Compounds: GSK PKIS; Assays: Nanosyn kinase panel” (2012).
# Experiments:
# [1] = molecular target: Sphingosine kinase 1 (Homo sapiens) (UniProt Q9NYA1); settings: at 1 µM;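 further: mean SPHK1 inhibition value reported from the GSK PKIS kinase panel screen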
# [2] = molecular target: T1, Sphingosine kinase 2 (Homo sapiens) (UniProt Q9NRA0); settings: at 0.1 µM
# T1 sequence (whole entry): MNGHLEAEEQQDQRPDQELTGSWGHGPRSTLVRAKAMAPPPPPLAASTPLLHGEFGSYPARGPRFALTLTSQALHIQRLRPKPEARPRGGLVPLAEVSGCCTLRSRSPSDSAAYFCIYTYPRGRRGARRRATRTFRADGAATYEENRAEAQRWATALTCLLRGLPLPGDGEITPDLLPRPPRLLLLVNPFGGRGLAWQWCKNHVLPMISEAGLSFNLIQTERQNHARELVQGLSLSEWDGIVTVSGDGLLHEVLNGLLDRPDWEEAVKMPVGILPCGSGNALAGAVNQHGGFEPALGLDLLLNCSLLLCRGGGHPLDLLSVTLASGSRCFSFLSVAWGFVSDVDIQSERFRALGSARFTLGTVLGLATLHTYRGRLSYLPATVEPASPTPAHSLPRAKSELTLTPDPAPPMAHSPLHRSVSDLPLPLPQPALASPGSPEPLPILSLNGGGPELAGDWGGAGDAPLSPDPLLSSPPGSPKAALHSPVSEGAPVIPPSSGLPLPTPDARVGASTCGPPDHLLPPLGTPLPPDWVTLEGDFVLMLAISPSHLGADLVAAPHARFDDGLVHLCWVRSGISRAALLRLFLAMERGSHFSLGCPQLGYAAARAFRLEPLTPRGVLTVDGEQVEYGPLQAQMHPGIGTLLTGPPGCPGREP
# [3] = molecular target: T1, Sphingosine kinase 2 (Homo sapiens); settings: at 1 µM
# [4] = molecular target: Casein kinase II subunit alpha (Homo sapiens) (UniProt P68400); settings: at 0.1 µM
# Casein kinase II subunit alpha (Homo sapiens), sequence (P68400 whole entry, looked up): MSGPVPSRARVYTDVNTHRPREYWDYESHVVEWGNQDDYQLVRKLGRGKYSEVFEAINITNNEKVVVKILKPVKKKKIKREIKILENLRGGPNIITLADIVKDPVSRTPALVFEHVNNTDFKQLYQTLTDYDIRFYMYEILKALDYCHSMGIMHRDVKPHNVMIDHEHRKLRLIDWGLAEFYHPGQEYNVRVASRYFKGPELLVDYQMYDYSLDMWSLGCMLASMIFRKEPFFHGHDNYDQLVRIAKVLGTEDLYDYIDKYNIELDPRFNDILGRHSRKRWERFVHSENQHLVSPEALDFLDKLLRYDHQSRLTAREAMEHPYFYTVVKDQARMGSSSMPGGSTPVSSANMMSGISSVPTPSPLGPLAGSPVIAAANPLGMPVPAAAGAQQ
# [5] = molecular target: Casein kinase II subunit alpha (Homo sapiens) (UniProt P68400); settings: at 1 µM
# [6] = molecular target: T2, Inhibitor of nuclear factor kappa-B kinase subunit alpha (Homo sapiens) (UniProt O15111); settings: at 0.1 µM
# T2 sequence (whole entry): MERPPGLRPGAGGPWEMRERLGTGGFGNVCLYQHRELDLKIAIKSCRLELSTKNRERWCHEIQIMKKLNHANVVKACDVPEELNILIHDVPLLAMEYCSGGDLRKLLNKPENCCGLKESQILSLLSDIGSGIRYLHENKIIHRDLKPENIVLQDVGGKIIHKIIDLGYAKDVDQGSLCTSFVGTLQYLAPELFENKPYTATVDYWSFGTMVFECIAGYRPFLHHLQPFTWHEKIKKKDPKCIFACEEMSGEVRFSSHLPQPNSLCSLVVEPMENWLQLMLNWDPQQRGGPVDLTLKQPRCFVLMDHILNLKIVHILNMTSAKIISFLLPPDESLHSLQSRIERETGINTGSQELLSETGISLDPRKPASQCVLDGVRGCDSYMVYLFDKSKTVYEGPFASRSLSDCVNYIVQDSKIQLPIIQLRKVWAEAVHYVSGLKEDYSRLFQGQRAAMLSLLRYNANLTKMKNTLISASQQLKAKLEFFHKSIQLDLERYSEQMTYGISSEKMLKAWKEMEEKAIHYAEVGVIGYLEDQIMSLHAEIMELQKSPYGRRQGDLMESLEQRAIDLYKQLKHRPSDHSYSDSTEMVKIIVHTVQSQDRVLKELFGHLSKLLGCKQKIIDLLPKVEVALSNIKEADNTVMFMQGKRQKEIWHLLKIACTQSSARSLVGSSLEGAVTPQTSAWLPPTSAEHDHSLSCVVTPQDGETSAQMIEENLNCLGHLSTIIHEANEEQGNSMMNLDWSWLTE
# [7] = molecular target: T2, Inhibitor of nuclear factor kappa-B kinase subunit alpha (Homo sapiens); settings: at 1 µM
# [8] = molecular target: T3, Inhibitor of nuclear factor kappa-B kinase subunit beta (Homo sapiens) (UniProt O14920); settings: at 0.1 µM
# T3 sequence (whole entry): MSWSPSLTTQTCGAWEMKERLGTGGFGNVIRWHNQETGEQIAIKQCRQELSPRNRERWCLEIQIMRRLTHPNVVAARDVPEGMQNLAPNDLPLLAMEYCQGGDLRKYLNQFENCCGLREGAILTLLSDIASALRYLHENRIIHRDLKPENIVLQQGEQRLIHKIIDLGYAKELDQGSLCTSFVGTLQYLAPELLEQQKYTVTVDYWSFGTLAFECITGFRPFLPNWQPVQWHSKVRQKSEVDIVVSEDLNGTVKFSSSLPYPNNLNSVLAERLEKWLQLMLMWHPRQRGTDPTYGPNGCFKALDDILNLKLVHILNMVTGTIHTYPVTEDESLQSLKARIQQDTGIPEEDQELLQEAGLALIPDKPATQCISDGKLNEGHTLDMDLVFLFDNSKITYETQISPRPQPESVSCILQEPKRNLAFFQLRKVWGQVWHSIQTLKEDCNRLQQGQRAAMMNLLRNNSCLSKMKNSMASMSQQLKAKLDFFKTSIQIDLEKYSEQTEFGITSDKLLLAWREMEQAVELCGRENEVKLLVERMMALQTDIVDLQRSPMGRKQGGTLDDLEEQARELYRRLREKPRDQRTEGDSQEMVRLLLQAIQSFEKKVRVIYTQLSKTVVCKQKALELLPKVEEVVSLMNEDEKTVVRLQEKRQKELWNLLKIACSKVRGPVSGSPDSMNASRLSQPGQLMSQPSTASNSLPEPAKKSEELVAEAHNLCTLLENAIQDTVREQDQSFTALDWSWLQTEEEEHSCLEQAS
# [9] = molecular target: T3, Inhibitor of nuclear factor kappa-B kinase subunit beta (Homo sapiens); settings: at 1 µM
# [10] = molecular target: T4, Inhibitor of nuclear factor kappa-B kinase subunit epsilon (Homo sapiens) (UniProt Q14164); settings: at 0.1 µM
# T4 sequence (whole entry): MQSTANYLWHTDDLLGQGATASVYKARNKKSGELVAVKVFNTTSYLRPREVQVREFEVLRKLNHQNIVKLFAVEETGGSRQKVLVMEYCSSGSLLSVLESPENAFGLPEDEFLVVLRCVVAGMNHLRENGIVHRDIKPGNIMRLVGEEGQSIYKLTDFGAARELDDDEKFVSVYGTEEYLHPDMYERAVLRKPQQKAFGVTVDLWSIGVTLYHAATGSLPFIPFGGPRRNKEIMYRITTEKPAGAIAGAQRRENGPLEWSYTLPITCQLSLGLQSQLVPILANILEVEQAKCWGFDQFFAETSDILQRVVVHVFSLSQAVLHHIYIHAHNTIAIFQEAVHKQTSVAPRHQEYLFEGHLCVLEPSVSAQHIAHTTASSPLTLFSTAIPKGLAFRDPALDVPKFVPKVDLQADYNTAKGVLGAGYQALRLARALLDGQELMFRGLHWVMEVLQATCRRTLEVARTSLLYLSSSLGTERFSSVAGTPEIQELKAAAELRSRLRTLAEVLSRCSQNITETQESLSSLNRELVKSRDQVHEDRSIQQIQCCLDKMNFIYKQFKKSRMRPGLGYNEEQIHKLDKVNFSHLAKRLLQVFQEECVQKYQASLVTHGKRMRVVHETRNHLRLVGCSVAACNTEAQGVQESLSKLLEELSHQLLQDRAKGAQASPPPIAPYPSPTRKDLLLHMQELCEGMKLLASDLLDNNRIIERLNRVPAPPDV
# [11] = molecular target: T4, Inhibitor of nuclear factor kappa-B kinase subunit epsilon (Homo sapiens); settings: at 1 µM
# [12] = molecular target: T5, Serine/threonine-protein kinase Nek1 (Homo sapiens) (UniProt Q96PY6); settings: at 0.1 µM
# T5 sequence (whole entry): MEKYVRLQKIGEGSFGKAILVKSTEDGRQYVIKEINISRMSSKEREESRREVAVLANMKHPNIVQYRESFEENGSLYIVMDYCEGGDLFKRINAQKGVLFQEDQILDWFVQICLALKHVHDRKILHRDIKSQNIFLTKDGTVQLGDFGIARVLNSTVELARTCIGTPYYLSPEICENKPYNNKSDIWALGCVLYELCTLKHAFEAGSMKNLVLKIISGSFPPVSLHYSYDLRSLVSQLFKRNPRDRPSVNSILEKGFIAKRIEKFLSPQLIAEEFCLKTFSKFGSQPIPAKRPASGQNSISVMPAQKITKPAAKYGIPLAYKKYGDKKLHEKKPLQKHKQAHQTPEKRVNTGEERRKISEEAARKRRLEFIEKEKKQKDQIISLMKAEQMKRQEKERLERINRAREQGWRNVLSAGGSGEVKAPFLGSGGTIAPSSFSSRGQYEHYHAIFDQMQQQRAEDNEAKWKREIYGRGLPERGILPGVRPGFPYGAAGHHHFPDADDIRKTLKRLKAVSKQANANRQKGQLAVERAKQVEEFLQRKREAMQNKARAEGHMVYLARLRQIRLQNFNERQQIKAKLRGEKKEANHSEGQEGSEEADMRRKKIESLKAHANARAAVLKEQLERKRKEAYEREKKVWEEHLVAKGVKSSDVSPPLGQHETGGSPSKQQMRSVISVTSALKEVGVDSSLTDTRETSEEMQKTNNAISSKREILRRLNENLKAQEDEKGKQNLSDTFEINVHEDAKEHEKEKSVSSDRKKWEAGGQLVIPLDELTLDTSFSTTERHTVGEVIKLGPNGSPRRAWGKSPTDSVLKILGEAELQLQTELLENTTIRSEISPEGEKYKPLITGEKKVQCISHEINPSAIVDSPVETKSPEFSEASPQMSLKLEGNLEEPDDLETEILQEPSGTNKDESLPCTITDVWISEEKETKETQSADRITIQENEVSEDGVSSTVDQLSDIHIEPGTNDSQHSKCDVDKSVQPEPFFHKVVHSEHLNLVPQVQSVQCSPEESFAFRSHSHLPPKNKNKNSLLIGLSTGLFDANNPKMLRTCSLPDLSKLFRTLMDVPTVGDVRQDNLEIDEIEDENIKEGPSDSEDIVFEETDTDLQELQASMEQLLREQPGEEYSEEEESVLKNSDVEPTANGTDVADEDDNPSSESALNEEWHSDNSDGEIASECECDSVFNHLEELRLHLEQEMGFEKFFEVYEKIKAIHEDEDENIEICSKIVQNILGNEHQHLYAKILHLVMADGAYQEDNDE
# [13] = molecular target: T5, Serine/threonine-protein kinase Nek1 (Homo sapiens); settings: at 1 µM
# [14] = molecular target: T6, Serine/threonine-protein kinase Nek2 (Homo sapiens) (UniProt P51955); settings: at 0.1 µM
# T6 sequence (whole entry): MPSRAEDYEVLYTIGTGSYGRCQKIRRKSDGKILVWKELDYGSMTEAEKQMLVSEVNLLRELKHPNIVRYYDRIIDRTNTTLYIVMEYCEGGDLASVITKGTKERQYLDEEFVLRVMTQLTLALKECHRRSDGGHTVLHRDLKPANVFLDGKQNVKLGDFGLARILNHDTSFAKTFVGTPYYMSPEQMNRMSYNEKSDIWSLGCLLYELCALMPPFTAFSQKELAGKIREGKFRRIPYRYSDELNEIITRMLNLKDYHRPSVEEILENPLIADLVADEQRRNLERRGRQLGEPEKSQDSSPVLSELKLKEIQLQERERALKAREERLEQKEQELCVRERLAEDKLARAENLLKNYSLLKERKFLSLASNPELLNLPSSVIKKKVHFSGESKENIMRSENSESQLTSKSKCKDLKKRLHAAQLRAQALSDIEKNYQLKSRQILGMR
# [15] = molecular target: T6, Serine/threonine-protein kinase Nek2 (Homo sapiens); settings: at 1 µM
# [16] = molecular target: Serine/threonine-protein kinase Nek6 (Homo sapiens) (UniProt Q9HC98); settings: at 0.1 µM
# Serine/threonine-protein kinase Nek6 (Homo sapiens), sequence (Q9HC98 whole entry): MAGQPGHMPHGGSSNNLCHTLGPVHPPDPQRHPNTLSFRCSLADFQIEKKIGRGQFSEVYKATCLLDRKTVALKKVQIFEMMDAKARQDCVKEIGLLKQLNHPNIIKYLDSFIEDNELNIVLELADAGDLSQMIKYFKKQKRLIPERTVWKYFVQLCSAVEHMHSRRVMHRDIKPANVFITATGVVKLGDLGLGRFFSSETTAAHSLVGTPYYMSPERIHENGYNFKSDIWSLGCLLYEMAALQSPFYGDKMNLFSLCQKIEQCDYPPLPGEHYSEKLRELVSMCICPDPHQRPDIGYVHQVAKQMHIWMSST
# [17] = molecular target: Serine/threonine-protein kinase Nek6 (Homo sapiens) (UniProt Q9HC98); settings: at 1 µM
# [18] = molecular target: Serine/threonine-protein kinase Nek7 (Homo sapiens) (UniProt Q8TDX7); settings: at 0.1 µM
# Serine/threonine-protein kinase Nek7 (Homo sapiens), sequence (Q8TDX7 whole entry, looked up): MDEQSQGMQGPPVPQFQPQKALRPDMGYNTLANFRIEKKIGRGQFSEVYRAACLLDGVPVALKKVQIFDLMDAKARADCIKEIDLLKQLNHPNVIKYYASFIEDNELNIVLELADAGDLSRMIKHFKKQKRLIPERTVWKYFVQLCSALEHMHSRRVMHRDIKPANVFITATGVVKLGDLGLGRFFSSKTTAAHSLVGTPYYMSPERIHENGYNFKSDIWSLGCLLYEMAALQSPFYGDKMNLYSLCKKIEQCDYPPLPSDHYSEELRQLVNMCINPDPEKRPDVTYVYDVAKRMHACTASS
# [19] = molecular target: Serine/threonine-protein kinase Nek7 (Homo sapiens) (UniProt Q8TDX7); settings: at 1 µM
# [20] = molecular target: T7, Serine/threonine-protein kinase Nek9 (Homo sapiens) (UniProt Q8TD19); settings: at 0.1 µM;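 further: reported value is the mean percent inhibition of NEK9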
# T7 sequence (whole entry): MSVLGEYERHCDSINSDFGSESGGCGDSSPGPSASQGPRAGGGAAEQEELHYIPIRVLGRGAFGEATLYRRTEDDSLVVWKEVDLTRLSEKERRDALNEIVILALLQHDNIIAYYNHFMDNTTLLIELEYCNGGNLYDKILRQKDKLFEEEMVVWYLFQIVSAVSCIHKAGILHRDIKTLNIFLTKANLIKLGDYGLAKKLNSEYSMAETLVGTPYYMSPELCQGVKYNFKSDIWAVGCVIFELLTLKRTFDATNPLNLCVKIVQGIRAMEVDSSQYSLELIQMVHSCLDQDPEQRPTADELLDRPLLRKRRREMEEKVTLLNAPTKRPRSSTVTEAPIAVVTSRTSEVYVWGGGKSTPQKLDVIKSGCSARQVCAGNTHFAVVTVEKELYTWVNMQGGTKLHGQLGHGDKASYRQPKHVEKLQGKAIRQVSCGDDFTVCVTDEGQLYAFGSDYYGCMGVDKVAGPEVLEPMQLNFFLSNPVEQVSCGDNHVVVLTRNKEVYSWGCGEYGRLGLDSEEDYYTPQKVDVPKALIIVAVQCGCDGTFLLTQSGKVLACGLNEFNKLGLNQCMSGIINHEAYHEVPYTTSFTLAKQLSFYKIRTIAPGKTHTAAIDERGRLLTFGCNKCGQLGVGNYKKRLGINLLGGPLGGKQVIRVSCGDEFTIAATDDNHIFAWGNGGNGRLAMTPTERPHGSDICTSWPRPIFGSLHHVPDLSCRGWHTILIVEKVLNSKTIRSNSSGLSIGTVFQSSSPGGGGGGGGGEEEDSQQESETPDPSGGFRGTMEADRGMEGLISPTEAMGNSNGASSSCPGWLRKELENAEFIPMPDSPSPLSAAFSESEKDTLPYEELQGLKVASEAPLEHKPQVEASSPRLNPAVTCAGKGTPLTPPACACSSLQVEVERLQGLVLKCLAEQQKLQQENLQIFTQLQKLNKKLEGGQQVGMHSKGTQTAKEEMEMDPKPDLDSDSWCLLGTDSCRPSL
# Sphingosine kinase 1 (Homo sapiens), sequence (Q9NYA1 whole entry): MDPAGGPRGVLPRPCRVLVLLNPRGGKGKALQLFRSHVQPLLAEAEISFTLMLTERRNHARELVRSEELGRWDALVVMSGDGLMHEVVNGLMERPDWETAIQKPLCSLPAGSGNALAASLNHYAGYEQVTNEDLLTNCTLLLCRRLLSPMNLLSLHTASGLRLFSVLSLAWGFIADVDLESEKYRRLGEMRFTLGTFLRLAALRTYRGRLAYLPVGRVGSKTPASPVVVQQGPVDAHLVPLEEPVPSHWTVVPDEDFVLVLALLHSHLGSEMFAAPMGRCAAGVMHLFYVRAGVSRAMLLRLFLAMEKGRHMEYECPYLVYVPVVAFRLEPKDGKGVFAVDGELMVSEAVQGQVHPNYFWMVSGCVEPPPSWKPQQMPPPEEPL
compound,measurement,setting,value
COc1cccc(-n2ncc3c(N/N=C/c4ccc(S(C)(=O)=O)cc4)ncnc32)c1,inhibition,[1],10.4%
same,inhibition,[2],2.7%
same,inhibition,[3],-2.05%
same,inhibition,[4],23.1%
same,inhibition,[5],39.1%
same,inhibition,[6],-1.85%
same,inhibition,[7],-0.62%
same,inhibition,[8],-1.48%
same,inhibition,[9],-0.15%
same,inhibition,[10],1.8%
same,inhibition,[11],8.64%
same,inhibition,[12],1.92%
same,inhibition,[13],5.16%
same,inhibition,[14],2.11%
same,inhibition,[15],1.84%
same,inhibition,[16],1.65%
same,inhibition,[17],-0.32%
same,inhibition,[18],3.45%
same,inhibition,[19],2.28%
same,inhibition,[20],4.38%
